Compound activity from PubChem.
Hits are enriched below; roughly 8.8% of the tested compounds scored in any of these assays.
IL1B secr inh = inhibitors of inflammasome signaling (IL-1 beta secretion); THP-1 LPS/ATP IL-1B secretion, AlphaLISA, 16 h; active compounds read low; activity change, % at 57.5 µM; actives 4.7% (n = 360,000); in the data active means activity change below about -50%; inconclusive means mostly about -30% to -49%
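Secreted IL-1B measured by AlphaLISA bead assay after 16 h compound exposure of THP-1 cells; compounds (final up to 57.5 uM) added 1 h before LPS (250 ng/mL) and ATP (1.25 mM) stimulation; lower signal means less secretion.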
HT1080 IDH1KD tx = toxicity to HT-1080 IDH1 knockdown cells (counter line); HT-1080 IDH1 knockdown viability, ATP luminescence, 48 h; Potency, µM (doses to about 46.1 µM), inactives show top-dose activity, negative = toxicity, usual class: cytotoxic; actives 2% (n = 360,000); AID 686971;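 further: potency means the concentration at half of the fitted maximal effect; 0% = DMSO wells and -100% = cell-free medium wells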
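HT-1080-IDH1KD cells (IDH1 knocked down), 750/well in RPMI with 5% FBS, treated with compound 48 h at 37 degrees C. Viability by CellTiter-Glo luminescence, normalised to DMSO and no-cell wells; concentration-response curves classed.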
KB-V1 cytotox = kills drug-selected multidrug resistant KB-V1 cells | actives 3.4% (n = 400,000) | KB-V1 MDR cells viability, CellTiter-Glo, 72 h | Potency, µM (titrated, usually from 46.1 µM), most hits filed as cytotoxic; further: potency means the concentration at half of the fitted maximal effect; nearly all actives have a fitted effect of over 60% in size
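qHTS viability screen in drug-selected KB-V1 MDR cells: 72 h compound treatment at 37 degrees C, ATP luminescence end point.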
HT1080NT lethal = kills 2HG-producing HT-1080-NT fibrosarcoma cells | HT-1080-NT fibrosarcoma viability, CellTiter-Glo ATP luminescence, 48 h | Potency, µM (series often up to 46.1 µM), without a hit: top-dose activity, negative = less viability, usual class: cytotoxic | actives 1.6% (n = 360,000) | AID 686970;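 further: NT is the 2HG producing partner of a matched IDH1 knockdown line; potency means the concentration at half of the fitted maximal effect; 0% = DMSO-treated cells and -100% = media-only wells without cells; nearly all actives have a fitted effect of over 55% in size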
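Compounds were tested in concentration-response format on HT-1080-NT cells for 48 hours at 37 degrees C. Cell viability came from CellTiter-Glo luminescence; curves were classified by r2, response magnitude and activity.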
KB-3-1 tox = kills parental KB-3-1 adenocarcinoma cells | KB-3-1 viability, CellTiter-Glo ATP luminescence, 72 h | Potency, µM (top dose mostly 46.1 µM), usual class: cytotoxic | actives 1.4% (n = 400,000); further: potency means the concentration at half of the fitted maximal effect; nearly all actives have a fitted effect of over 60% in size
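Cytotoxicity measured as CellTiter-Glo luminescence after 72 h at 37 C. Compound titrations were pinned onto drug-naive KB-3-1 parental adenocarcinoma cells grown in DMEM with 10% FBS, and normalized data fitted to concentration-response curves.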
* = called active by the depositor; i = inactive; ? = inconclusive; nt = no result given; ! = not confirmed by another sample; [ ] = dose if it differs, or a comment. Unless noted, the call rests on the fitted dose curve; in most records, active means well fitted curve in the direction sought with a large enough effect; inconclusive means small, poorly fitted or top-dose-only effect, or another doubt; inactive means no such curve, though single readings can be large; an effect the other way counts as inactive or inconclusive. Unless noted, on the % scale 0 is the no-effect control and ±100 the full control effect.

SMILES	IL1B secr inh	HT1080 IDH1KD tx	KB-V1 cytotox	HT1080NT lethal	KB-3-1 tox
CCOP(=O)(OCC)c1nc(-c2ccc(Cl)cc2Cl)oc1N1CCCCC1	-113*	23µM*	?	18µM*	i
COc1cc(OC)cc(C(=O)NCCCCCCNC(=O)c2cc(OC)cc(OC)c2)c1	28	-2%	18µM*	-7%	i
CC(C)(C)c1nc(NC(=O)Nc2ccccc2)sc1Br	-91*	?	?	?	?
CC(C(=O)NCC(=O)Nc1ccc(F)c(F)c1F)N1CCN(Cc2ccc(C#N)cc2)CC1 (configuration not stated)	9	-2%	13µM*	5%	i
Cc1c(C(=O)OC2CCCC2)[nH]c2c1C(=O)CC(c1ccco1)C2 (configuration not stated)	44	1.3µM*	0.58µM*	0.52µM*	0.52µM*
CCC(C)c1ccc(NC(=S)NC2CCN(Cc3ccccc3)CC2)cc1 (configuration not stated)	-94*	?	?	18µM*	?
COc1cc(NC(=O)c2ccc(-c3cccnc3)c3ccoc23)cc(OC)c1OC	0	3%	i	-14%	i
O=C1N(Cc2cccc(Cl)c2)C[C@@H]2C[C@@H](c3cccn3-c3cccnc3)N3CCC[C@@]123	-56*	-24%	?	-7%	?
COc1ccc(C=O)cc1OS(=O)(=O)c1ccc(NC(C)=O)cc1	20	?	i	-26%	i
COc1ccc(Nc2ncc(C(=O)N3CCN(c4ccc(OC)cc4)CC3)c3ccccc23)cc1	nt	nt	?	nt	i
CCOc1ccc(-c2nn(CC(=O)NC3CCCCC3)c3c2cnc2ccc(C)cc23)cc1	nt	nt	i	nt	i
COCCNC(=O)c1noc2c1CCc1cc(OC)ccc1-2	-22	10%	i	13%	i
COc1ccc(NC(=O)COC(=O)CN2C(=O)c3ccccc3C2=O)cc1	9	-16%	i	-1%	i
Cc1ccc2[nH]c(=O)c(CN(Cc3ccco3)Cc3nnnn3Cc3ccccc3)cc2c1	nt	nt	i	nt	i
CCc1cc(C(=O)c2ccc(C)cc2)c(NC(=O)CCl)s1	-98*	?	?	?	23µM*
Cc1ccc(/C=C/C(O)=C2/C(=O)N(C)C3(C)CC2c2ccccc2O3)cc1 (configuration not stated)	-87*	?	i	?	15µM*
CN(C)c1nc(NCc2ccccc2)nc(SCC(=O)Nc2ccccc2Cl)n1	-11	-9%	?	-4%	i
COCCNc1nc(NCc2cccs2)nc2ccsc12	-90*	15%	i	19%	i
C/C(=N\NC(=O)c1ccccc1Cl)c1ccccn1	117	?	i	?	?
COc1ccc(CNc2oc(-c3cccc4ccccc34)nc2C#N)cc1	0	4%	i	9%	i
O=C(CCn1ccc2cc(S(=O)(=O)N3CCCC3)ccc21)NCc1ccccc1Br	nt	nt	i	nt	i
Cc1ccc(-c2nnc(SCCC(=O)Nc3ccccc3)n2C)cc1	nt	nt	i	nt	i
O=C(NN=Cc1ccc(F)c(F)c1)c1ccc(NS(=O)(=O)c2cccs2)cc1	-4	?	?	3%	i
CC(C)C(=O)N1CCC(c2nc(-c3ccc(S(=O)(=O)N4CCCC4)cc3)no2)CC1	14	-5%	12µM*	11%	i
Cc1nn(-c2ccccc2)c(C)c1NC(=O)COc1ccccc1C#N	18	6%	i	-2%	i
SMILES	IL1B secr inh	HT1080 IDH1KD tx	KB-V1 cytotox	HT1080NT lethal	KB-3-1 tox
Cn1nc(-c2ccc(C(=O)Nc3ccc(F)cc3)cc2)c2ccccc2c1=O	-10	-1%	?	0%	i
Cc1ccnc(Nc2nc(-c3c(C)nc4sccn34)cs2)c1	-61*	-28%	?	-5%	?
Nc1nc(Nc2ccccc2)nc(NCc2ccccc2)c1[N+](=O)[O-]	-69*	16µM*	?	?	?
Cc1ccc(CNc2nc3cc(-c4ccccc4C)sc3c(=O)n2C)c(C)c1	-14	?	i	?	?
COc1cc2ccccc2cc1C(=O)N/N=C/c1cccs1	33	4.1µM*	9.2µM*	?	2.3µM*
CCCOc1ccc(F)cc1-c1cc(C(=O)Nc2ccccc2)[nH]n1	-6	27%	i	10%	i
COc1ccccc1C(=O)Nc1nc2ccc(S(C)(=O)=O)cc2s1	10	-11%	5.8µM*	1%	i
c1cncc(-c2nc(NCC3CCCO3)c3ccccc3n2)c1 (configuration not stated)	-1	-1%	?	-11%	i
CCOc1ccc(C(=O)Nc2ccc(N3CCN(C)CC3)cc2)cc1Br	-52*	?	i	-29%	?
Cc1cc(N)n2ncc(-c3ccccc3)c2n1	-14	-11%	i	-10%	i
N#C/C(=N\Nc1c(Cl)cccc1Cl)C(=O)NN	-14	20%	8.2µM*	23%	15µM*
NNc1nc(-c2ccccc2)c2cc(Cl)ccc2n1	-28	-15%	i	-4%	i
COc1ccc(Nc2nc(NCc3ccco3)nc(N3CCOCC3)n2)cc1	-57*	-11%	i	-13%	i
CC(C)(C)c1ccc(C(=O)c2c[nH]c(C(=O)NCCCN3CCOCC3)c2)cc1	12	-3%	18µM*	4%	i
CCCCNc1ccc(C(F)(F)F)cc1S(=O)(=O)NCCc1ccc(F)cc1	-63*	?	i	?	i
CN(C)C(CNc1ccc(S(C)(=O)=O)cc1[N+](=O)[O-])c1ccccc1 (configuration not stated)	0	-16%	i	-1%	i
Cc1ccc(SCCC(=O)OCC(=O)Nc2ccc(C(N)=O)cc2)cc1	20	4%	?	-2%[9.24 µM]	i
CCCc1cc(=O)[nH]c(SCC(=O)N2c3ccccc3CC2C)n1 (configuration not stated)	11	10%	i	-2%	i
